“And” between values parts separate entries of the source, which are not always exact repeats. Identical values can stand only once. Out of some 5,500 compounds screened, about 2,000 (36%) were called active. Roughly 18% stayed inconclusive and do not appear here. Rule as the data show it: active = normalized growth mostly below about 0.91 (no sharp cut-off); inconclusive = no clear call, values can overlap the other calls; inactive = mostly above about 0.92. The list shows a part of the results.
Assay: chemical genetic growth profiling, strain panel (AID 1159580);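 also: tested at 20 µM; growth read once vehicle control cultures reached saturation at 30 °C; 1 = growth at the plate median or of vehicle wells; lower values mean less growth of the strain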
Details: S. cerevisiae deletion strains, growth OD

Measured: normalized growth

CC(=O)O[C@H]1C[C@@H](OC(C)=O)C(C)(C)C2CC(=O)[C@]3(C)C(CC[C@@]4(C)[C@H](c5ccoc5)OC(=O)[C@H]5O[C@]543)[C@]21C (some centres not stated)
inactive: locus YAL021C, strain ccr4, hits give low values 0.973 | locus YAL026C, strain drs2, hits give low values 0.982 | locus YAL030W, strain snc1, hits give low values 0.989 | locus YBL061C, strain skt5, hits give low values 0.993 | locus YBR009C, strain hhf1, hits give low values 0.99 | locus YBR021W, strain FUR4, hits give low values 0.984 | locus YBR023C, strain chs3, hits give low values 1.01 | locus YBR171W, strain sec66, hits give low values 0.999 | locus YBR229C, strain ROT2, hits give low values 0.999 | locus YBR231C, strain swc5, hits give low values 1.01 | locus YBR279W, strain paf1, hits give low values 0.969 | locus YCL011C, strain gbp2, hits give low values 0.998 | locus YCL016C, strain dcc1, hits give low values 0.997 | locus YCL029C, strain bik1, hits give low values 1.01 | locus YCL061C, strain MRC1, hits give low values 0.99 | locus YCL069W, strain vba3, hits give low values 0.99 | locus YCR088W, strain abp1, hits give low values 0.988 | locus YDL005C, strain med2, hits give low values 0.985 | locus YDL035C, strain GPR1, hits give low values 0.982 | locus YDL040C, strain nat1, hits give low values 0.999 | locus YDL074C, strain BRE1, hits give low values 0.981 | locus YDL101C, strain DUN1, hits give low values 1.02 | locus YDL185W, strain tfp1, hits give low values 0.998 | locus YDL192W, strain arf1, hits give low values 1 | locus YDR001C, strain nth1, hits give low values 0.976 | locus YDR069C, strain doa4, hits give low values 0.989 | locus YDR101C, strain arx1, hits give low values 0.997 | locus YDR137W, strain rgp1, hits give low values 0.974 | locus YDR159W, strain sac3, hits give low values 0.973 | locus YDR162C, strain NBP2, hits give low values 1 | locus YDR195W, strain ref2 0.94 | locus YDR297W, strain sur2, hits give low values 0.988 | locus YDR318W, strain mcm21, hits give low values 1.01 | locus YDR334W, strain swr1, hits give low values 0.983 | locus YDR335W, strain msn5, hits give low values 0.98 | locus YDR388W, hits give low values 1.01 | locus YDR392W, strain spt3, hits give low values 0.997 | locus YDR502C, strain sam2, hits give low values 1.03 | locus YEL003W, strain gim4, hits give low values 0.991 | locus YEL037C, strain rad23, hits give low values 0.988 | locus YEL061C, strain CIN8 (second series), hits give low values 0.994 | locus YER015W, strain faa2, hits give low values 0.994 | locus YER016W, strain bim1, hits give low values 0.991 | locus YER110C, hits give low values 1.02 | locus YER111C, strain swi4, hits give low values 1 | locus YER155C, strain BEM2 (second series), hits give low values 0.992 | locus YER155C, strain BEM2, hits give low values 1.01 | locus YER167W, strain BCK2, hits give low values 0.997 | locus YFR010W, strain ubp6, hits give low values 0.981 | locus YGL078C, strain dbp3, hits give low values 1.03 | locus YGL086W, strain mad1, hits give low values 1.01 | locus YGL167C, strain pmr1, hits give low values 0.997 | locus YGL173C, strain kem1, hits give low values 0.99 | locus YGL227W, strain vid30, hits give low values 0.993 | locus YGL240W, strain doc1, hits give low values 1.01 | locus YGL248W, strain PDE1, hits give low values 1 | locus YGL253W, strain hxk2, hits give low values 0.988 | locus YGR078C, strain PAC10, hits give low values 1.02 | locus YGR135W, strain pre9, hits give low values 1.06 | locus YGR252W, strain gcn5, hits give low values 0.994 | locus YHR013C, strain ard1, hits give low values 0.998 | locus YHR027C, strain rpn1, hits give low values 0.994 | locus YHR030C, strain SLT2, hits give low values 0.969 | locus YHR079C, strain IRE1 (second series), hits give low values 1.02 | locus YHR079C, strain IRE1, hits give low values 0.966 | locus YHR094C, strain hxt1, hits give low values 1.02 | locus YHR129C, strain ARP1, hits give low values 1.01 | locus YHR142W, strain chs7, hits give low values 1.01 | locus YHR200W, strain rpn10, hits give low values 1.02 | locus YIL066C, strain RNR3, hits give low values 0.998 | locus YIL073C, strain SPO22, hits give low values 1.32 | locus YIL125W, strain kgd1, hits give low values 1.01 | locus YIR030C, strain dcg1, hits give low values 1.01 | locus YJL092W, strain hpr5, hits give low values 0.994 | locus YJL095W, strain BCK1 (second series), hits give low values 0.996 | locus YJL095W, strain BCK1, hits give low values 1.04 and 0.973 | locus YJL115W, strain asf1, hits give low values 0.973 | locus YJL129C, strain trk1, hits give low values 0.991 | locus YJL134W, strain LCB3, hits give low values 1 | locus YJL154C, strain vps35, hits give low values 0.986 | locus YJL164C, strain tpk1, hits give low values 0.994 | locus YJL166W, strain qcr8, hits give low values 0.993 | locus YJL168C, strain set2, hits give low values 1.01 | locus YJL187C, strain SWE1 (second series), hits give low values 1.02 | locus YJL187C, strain SWE1, hits give low values 0.988 | locus YJR043C, strain POL32, hits give low values 0.958 | locus YJR066W, strain TOR1, hits give low values 0.915

Source: PubChem BioAssay AID1159580 (chemical genetic matrix, 2015)
